According to PubChem BioAssay (Tox21):
Records with an inconclusive call do not appear. A call without a number means that no potency is given here. Calls of active or inactive are those of the source. Unless noted, calls come from the whole dose curve; as a rule, active = well fitted curve in the direction sought with a large enough effect in the repeat runs; inconclusive = weak or mixed curves; inactive = no such curve, though single readings can be large; an effect the other way counts as inactive or inconclusive.

Legend:
[1] = qHTS assay to identify small molecule antagonists of the thyroid receptor (TR) signaling pathway (AID 743065); note: series mostly up to about 70 µM; nearly all actives have a fitted effect of over 55% in size
How it was run: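 Antagonism measured as loss of luciferase signal in GH3 cells stably carrying a TRE-luciferase reporter, co-treated with compound and T3 (1 nM final) for 23.5 h at 37 C. Viability was read in the same well by CellTiter-Fluor.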

[2] = test system: thyroid hormone receptor (rat, GH3 cells); experiment: qHTS assay to identify small molecule agonists of the thyroid receptor (TR) signaling pathway (AID 743066; calls by dose curve)
[3] = molecular target: Estrogen receptor (Homo sapiens) (UniProt P03372); experiment: qHTS assay to identify small molecule antagonists of the estrogen receptor alpha (ER-alpha) signaling pathway (AID 743069; active = well fitted curve in the direction sought with a large enough effect in the signal ratio in the repeat runs, not every such curve was filed as active; the % refers to the signal ratio)
How it was run: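 Fluorescence intensity from a beta-lactamase FRET substrate served as the read-out. Cells: HEK293 with stably integrated ER-alpha-UAS-bla reporter. Agonist 17beta-estradiol was co-added with compounds; incubation 18 hr at 37C, substrate 2 hr at room temperature.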

[4] = qHTS assay to identify small molecule antagonists of the estrogen receptor alpha (ER-alpha) signaling pathway - cell viability counter screen (AID 743074; calls by dose curve; note: nearly all actives have a fitted effect of over 45% in size)
[5] = molecular target: Estrogen receptor (Homo sapiens) (UniProt P03372); experiment: qHTS assay to identify small molecule agonists of the estrogen receptor alpha (ER-alpha) signaling pathway (AID 743075; calls by dose curve)
[6] = molecular target: Estrogen receptor (Homo sapiens) (UniProt P03372); experiment: qHTS assay to identify small molecule agonists of the estrogen receptor alpha (ER-alpha) signaling pathway using the BG1 cell line (AID 743079); note: nearly all actives have a fitted effect of over 20% in size
[7] = qHTS assay to identify small molecule antagonists of the estrogen receptor alpha (ER-alpha) signaling pathway using the BG1 cell line (AID 743080; calls by dose curve;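 note: BG1 cells stimulated with 17beta-estradiol alongside compound; series mostly up to about 70 µM; nearly all actives have a fitted effect of over 25% in size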)
How it was run: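 Luciferase inhibition measured with ONE-Glo after 30 min at RT in BG1Luc4E2 cells given test compounds and 17beta-estradiol for 21.5 h at 37 C; CellTiter-Fluor viability read in the same wells beforehand.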

[8] = qHTS assay to identify small molecule antagonists of the estrogen receptor alpha (ER-alpha) signaling pathway using the BG1 cell line - cell viability counter screen (AID 743081);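 note: compound given together with 17beta-estradiol as the ER stimulus; series mostly up to about 70 µM; nearly all actives have a fitted effect of over 45% in size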
[9] = molecular target: Aromatase (Homo sapiens) (UniProt P11511); experiment: qHTS assay to identify aromatase inhibitors (AID 743083); note: series mostly up to about 70 µM; nearly all actives have a fitted effect of over 55% in size
[10] = qHTS assay to identify aromatase inhibitors - cell viability counter screen (AID 743084);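 note: cells stimulated with testosterone during compound exposure; nearly all actives have a fitted effect of over 55% in size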
[11] = molecular target: Aryl hydrocarbon receptor (Homo sapiens) (UniProt P35869); experiment: qHTS assay to identify small molecule that activate the aryl hydrocarbon receptor (AhR) signaling pathway (AID 743085); note: nearly all actives have a fitted effect of over 15% in size; note: potency is the fitted concentration of half-maximal effect;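 for activation: HG2L7.5c1 human HepG2 liver cells with stably integrated DRE-driven firefly reporter; series mostly up to about 70 µM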
How it was run: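 HepG2 cells (HG2L7.5c1) stably carrying a firefly luciferase reporter driven by 20 dioxin responsive elements were exposed to compound for 24 h at 37C after a 5 h settling period; luminescence rise (ONE-Glo) indicated activation.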

[12] = qHTS assay to identify small molecule that activate the aryl hydrocarbon receptor (AhR) signaling pathway - cell viability counter screen (AID 743086);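 note: HepG2 liver cells carrying the AhR DRE luciferase reporter; series mostly up to about 70 µM; nearly all actives have a fitted effect of over 45% in size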
How it was run: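 Cytotoxicity counter screen: CellTiter-Fluor signal (30 min, 37 C) in 4000 HepG2 cells/well carrying the DRE-luciferase reporter, following 24 h compound exposure at 37 C.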

[13] = molecular target: Peroxisome proliferator-activated receptor gamma (Homo sapiens) (UniProt P37231); experiment: qHTS assay to identify small molecule agonists of the peroxisome proliferator-activated receptor gamma (PPARg) signaling pathway (AID 743094; active = well fitted activation curve with a large enough effect in the signal ratio in the repeat runs, not every such curve was filed as active; the % refers to the signal ratio)
How it was run: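 Cell-based bla reporter, HEK293H background, PPARg-driven UAS. Pre-incubation 5 h, 37C, 5% CO2. Compound 17 h, 37C. Substrate 1 h RT; fluorescence.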

[14] = molecular target: Peroxisome proliferator-activated receptor gamma (Homo sapiens) (UniProt P37231); experiment: qHTS assay to identify small molecule antagonists of the peroxisome proliferator-activated receptor gamma (PPARg) signaling pathway (AID 743191; calls by dose curve; note: series mostly up to about 63 µM; nearly all actives have a fitted effect of over 30% in size)
How it was run: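 Beta-lactamase reporter under UAS control in HEK293H PPARg-bla cells; compound treatment 17 h at 37C. Read-out: fluorescence intensity after 1 h room-temperature incubation with LiveBLAzer B/G FRET substrate.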

[15] = qHTS assay to identify small molecule antagonists of the peroxisome proliferator-activated receptor gamma (PPARg) signaling pathway - cell viability counter screen (AID 743194); note: nearly all actives have a fitted effect of over 55% in size
How it was run: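 Viability was measured as CellTiter-Glo luminescence in GeneBLAzer PPARg UAS-bla HEK293H cells. These cells had been exposed 17 h at 37 C to compounds together with rosiglitazone at 50 nM final, with the beta-lactamase readout taken in the same wells.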

[16] = qHTS assay for small molecule agonists of the antioxidant response element (ARE) signaling pathway - cell viability counter screen (AID 743203; calls by dose curve; note: nearly all actives have a fitted effect of over 55% in size)
How it was run: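 Measured in the same wells as the beta-lactamase ARE reporter, this read-out is CellTiter-Glo luminescence from HepG2 ARE-bla cells given compounds for 16 hrs.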

[17] = qHTS assay for small molecule activators of the heat shock response signaling pathway - cell viability counter screen (AID 743209); note: nearly all actives have a fitted effect of over 50% in size
How it was run: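 Same-well multiplex: after 2.5 h room-temperature incubation with LiveBLAzer B/G substrate and fluorescence reading, CellTiter-Glo reagent was added to HSE-bla HeLa cells that had received compound for 5 h at 37 C; luminescence read after 30 min.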

[18] = qHTS assay for small molecule activators of the heat shock response signaling pathway (AID 743210; active = well fitted activation curve with a large enough effect in the signal ratio in the repeat runs, with a control signal flat, not every such curve was filed as active; the % refers to the signal ratio;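 note: HeLa cells with beta-lactamase reporter driven by heat shock elements; series mostly up to about 63 µM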)
How it was run: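 Fluorescence from a cleaved B/G FRET substrate (2.5 h, room temp) reports HSE-driven beta-lactamase in HeLa cells treated 5 h at 37 C with DMSO-dissolved compounds.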

[19] = qHTS assay to identify small molecule agonists of the peroxisome proliferator-activated receptor delta (PPARd) signaling pathway - cell viability counter screen (AID 743211); note: nearly all actives have a fitted effect of over 55% in size
How it was run: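 PPARd-bla HEK293H cells (UAS-beta-lactamase reporter) were treated with compounds for 17 h at 37 C. Viability was then read in the same wells by CellTiter-Glo luminescence after 30 min at room temperature.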

[20] = qHTS assay for small molecule agonists of the antioxidant response element (ARE) signaling pathway (AID 743202; active = well fitted activation curve with a large enough effect in the signal ratio in the repeat runs, not every such curve was filed as active; the % refers to the signal ratio)
How it was run: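 Beta-lactamase reporter activity, read as fluorescence intensity, reflects ARE/Nrf2 pathway induction in HepG2 cells after 16 h compound exposure at 37 C; substrate loading was 2 h at room temperature.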

Sequence of Aromatase (Homo sapiens) (P11511 whole entry, looked up): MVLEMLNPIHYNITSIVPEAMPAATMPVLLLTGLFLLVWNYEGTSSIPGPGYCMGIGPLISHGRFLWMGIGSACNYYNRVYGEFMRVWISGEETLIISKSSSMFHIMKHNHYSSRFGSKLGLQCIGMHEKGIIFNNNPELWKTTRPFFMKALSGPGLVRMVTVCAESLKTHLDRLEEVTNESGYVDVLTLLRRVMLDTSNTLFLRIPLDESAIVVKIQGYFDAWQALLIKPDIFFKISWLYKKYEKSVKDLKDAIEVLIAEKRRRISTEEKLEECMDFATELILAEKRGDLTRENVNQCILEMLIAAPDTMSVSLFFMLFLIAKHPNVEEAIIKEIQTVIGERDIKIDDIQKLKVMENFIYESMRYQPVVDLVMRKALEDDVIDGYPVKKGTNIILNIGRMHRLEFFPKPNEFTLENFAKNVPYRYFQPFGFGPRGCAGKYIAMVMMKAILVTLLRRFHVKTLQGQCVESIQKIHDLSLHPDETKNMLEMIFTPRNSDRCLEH
Sequence of Peroxisome proliferator-activated receptor gamma (Homo sapiens) (P37231 whole entry, looked up): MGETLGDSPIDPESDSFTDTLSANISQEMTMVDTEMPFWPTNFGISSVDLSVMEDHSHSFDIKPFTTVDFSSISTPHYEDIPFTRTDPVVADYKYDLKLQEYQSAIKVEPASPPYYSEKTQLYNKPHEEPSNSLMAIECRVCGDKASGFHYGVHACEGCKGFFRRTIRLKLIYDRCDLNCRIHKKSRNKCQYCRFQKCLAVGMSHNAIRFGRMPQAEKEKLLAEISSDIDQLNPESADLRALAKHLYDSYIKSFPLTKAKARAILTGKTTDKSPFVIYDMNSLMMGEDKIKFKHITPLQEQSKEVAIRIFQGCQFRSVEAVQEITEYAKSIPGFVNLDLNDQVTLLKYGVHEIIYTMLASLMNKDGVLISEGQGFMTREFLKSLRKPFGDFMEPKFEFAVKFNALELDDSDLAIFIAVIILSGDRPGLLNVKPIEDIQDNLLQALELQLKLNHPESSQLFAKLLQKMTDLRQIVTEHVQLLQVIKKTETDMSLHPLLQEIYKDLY
Sequence of Aryl hydrocarbon receptor (Homo sapiens) (P35869 whole entry, looked up): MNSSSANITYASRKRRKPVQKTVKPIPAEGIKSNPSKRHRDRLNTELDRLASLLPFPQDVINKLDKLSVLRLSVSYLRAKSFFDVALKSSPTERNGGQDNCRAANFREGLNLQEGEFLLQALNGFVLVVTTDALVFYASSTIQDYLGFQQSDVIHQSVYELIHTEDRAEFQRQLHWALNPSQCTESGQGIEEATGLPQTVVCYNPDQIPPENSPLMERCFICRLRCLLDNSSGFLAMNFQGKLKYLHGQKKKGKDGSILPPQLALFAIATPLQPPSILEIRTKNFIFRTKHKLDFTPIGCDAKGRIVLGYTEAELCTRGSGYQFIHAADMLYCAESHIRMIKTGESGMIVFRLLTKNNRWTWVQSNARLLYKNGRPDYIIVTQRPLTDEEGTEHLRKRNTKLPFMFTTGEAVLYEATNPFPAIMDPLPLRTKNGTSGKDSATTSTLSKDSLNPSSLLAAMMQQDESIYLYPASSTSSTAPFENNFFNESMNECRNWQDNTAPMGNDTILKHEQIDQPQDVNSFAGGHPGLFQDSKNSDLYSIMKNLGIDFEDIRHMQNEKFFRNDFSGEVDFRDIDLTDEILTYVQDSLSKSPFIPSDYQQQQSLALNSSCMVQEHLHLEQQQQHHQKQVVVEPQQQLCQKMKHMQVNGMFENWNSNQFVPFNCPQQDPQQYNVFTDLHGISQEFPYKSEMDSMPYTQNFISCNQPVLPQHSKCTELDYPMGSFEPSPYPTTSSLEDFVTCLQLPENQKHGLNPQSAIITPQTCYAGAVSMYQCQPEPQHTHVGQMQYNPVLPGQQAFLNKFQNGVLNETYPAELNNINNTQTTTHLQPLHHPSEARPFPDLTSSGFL
Sequence of Estrogen receptor (Homo sapiens) (P03372 whole entry, looked up): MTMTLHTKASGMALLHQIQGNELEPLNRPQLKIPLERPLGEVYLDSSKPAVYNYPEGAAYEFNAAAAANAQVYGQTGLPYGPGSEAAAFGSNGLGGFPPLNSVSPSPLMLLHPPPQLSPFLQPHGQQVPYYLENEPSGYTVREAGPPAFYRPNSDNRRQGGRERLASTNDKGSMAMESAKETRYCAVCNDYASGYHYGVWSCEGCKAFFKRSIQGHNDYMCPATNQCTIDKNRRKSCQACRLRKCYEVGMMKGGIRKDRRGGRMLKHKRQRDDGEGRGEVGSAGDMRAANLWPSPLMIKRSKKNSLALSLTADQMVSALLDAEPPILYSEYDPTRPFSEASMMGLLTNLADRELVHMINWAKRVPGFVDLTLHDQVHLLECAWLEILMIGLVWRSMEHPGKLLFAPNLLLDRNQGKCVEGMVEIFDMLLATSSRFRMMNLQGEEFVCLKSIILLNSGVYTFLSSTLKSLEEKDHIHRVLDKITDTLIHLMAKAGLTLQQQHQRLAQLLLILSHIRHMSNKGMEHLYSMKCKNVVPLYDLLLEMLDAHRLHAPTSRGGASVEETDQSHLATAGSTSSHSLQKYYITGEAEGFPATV

Compound | Potency [1] | Potency [2] | Potency [3] | Potency [4] | Potency [5] | Potency [6] | Potency [7] | Potency [8] | Potency [9] | Potency [10] | Potency [11] | Potency [12] | outcome [13] | outcome [14] | outcome [15] | outcome [16] | outcome [17] | outcome [18] | outcome [19] | Potency [20]
CCCC(O)C(CC)CO (configuration not stated) | inactive | inactive | inactive | inactive | inactive | inactive | inactive | inactive | inactive | inactive | inactive | inactive | inactive | inactive | inactive | inactive | inactive | inactive | inactive | –
NNC(=O)c1ccncc1 | inactive | inactive | inactive | inactive | inactive | inactive | inactive | inactive | inactive | inactive | 13.3 µM (active) | inactive | inactive | inactive | inactive | inactive | inactive | inactive | inactive | inactive
NC(N)=O | inactive | inactive | inactive | inactive | inactive | inactive | inactive | inactive | inactive | inactive | – | inactive | inactive | inactive | inactive | inactive | inactive | inactive | inactive | –
